Shown are actives, neighbours in structure and some others; about 2.8% of the full set was active somewhere.
IP6K1 inh = Primary qHTS assay for small molecule inhibitors of Inositol hexaphosphate kinase 1 (IP6K1) | Inositol hexakisphosphate kinase 1 (Homo sapiens), Q92551 | activity change, % (series mostly up to about 58 µM) | AID 1645851, 2021 | IP6K1 kinase, ADP-Glo luminescence, 2 h; stronger effect = lower value | 140,000 compounds, 0.81% hits; in the data active = activity change below about -25%; also: % is scaled to controls: 0 for no effect and ±100 for the full control effect
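ADP-Glo luminescence measures ADP made by human IP6K1 during a 2 h RT reaction with ATP/IP6 (mix at 1.3 mM/130 uM); top library doses 57.5 and 19.1 uM final.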
KDM5B inh = Primary screen for KDM5B Histone Demethylases FDH-coupled qHTS. Lysine-specific demethylase 5B (Homo sapiens), Q9UGL1. Potency, µM (highest dose often 57.7 µM), hits mostly inhibitors. 220,000 compounds, 2.6% hits. KDM5B demethylase, FDH-coupled NADH fluorescence (FDH is formaldehyde dehydrogenase); also: potency is read from the fitted curve at half-maximal effect; 0% is about no effect; nearly all actives have a fitted effect of over 70% in size
Target sequence (Q9UGL1 whole entry, looked up): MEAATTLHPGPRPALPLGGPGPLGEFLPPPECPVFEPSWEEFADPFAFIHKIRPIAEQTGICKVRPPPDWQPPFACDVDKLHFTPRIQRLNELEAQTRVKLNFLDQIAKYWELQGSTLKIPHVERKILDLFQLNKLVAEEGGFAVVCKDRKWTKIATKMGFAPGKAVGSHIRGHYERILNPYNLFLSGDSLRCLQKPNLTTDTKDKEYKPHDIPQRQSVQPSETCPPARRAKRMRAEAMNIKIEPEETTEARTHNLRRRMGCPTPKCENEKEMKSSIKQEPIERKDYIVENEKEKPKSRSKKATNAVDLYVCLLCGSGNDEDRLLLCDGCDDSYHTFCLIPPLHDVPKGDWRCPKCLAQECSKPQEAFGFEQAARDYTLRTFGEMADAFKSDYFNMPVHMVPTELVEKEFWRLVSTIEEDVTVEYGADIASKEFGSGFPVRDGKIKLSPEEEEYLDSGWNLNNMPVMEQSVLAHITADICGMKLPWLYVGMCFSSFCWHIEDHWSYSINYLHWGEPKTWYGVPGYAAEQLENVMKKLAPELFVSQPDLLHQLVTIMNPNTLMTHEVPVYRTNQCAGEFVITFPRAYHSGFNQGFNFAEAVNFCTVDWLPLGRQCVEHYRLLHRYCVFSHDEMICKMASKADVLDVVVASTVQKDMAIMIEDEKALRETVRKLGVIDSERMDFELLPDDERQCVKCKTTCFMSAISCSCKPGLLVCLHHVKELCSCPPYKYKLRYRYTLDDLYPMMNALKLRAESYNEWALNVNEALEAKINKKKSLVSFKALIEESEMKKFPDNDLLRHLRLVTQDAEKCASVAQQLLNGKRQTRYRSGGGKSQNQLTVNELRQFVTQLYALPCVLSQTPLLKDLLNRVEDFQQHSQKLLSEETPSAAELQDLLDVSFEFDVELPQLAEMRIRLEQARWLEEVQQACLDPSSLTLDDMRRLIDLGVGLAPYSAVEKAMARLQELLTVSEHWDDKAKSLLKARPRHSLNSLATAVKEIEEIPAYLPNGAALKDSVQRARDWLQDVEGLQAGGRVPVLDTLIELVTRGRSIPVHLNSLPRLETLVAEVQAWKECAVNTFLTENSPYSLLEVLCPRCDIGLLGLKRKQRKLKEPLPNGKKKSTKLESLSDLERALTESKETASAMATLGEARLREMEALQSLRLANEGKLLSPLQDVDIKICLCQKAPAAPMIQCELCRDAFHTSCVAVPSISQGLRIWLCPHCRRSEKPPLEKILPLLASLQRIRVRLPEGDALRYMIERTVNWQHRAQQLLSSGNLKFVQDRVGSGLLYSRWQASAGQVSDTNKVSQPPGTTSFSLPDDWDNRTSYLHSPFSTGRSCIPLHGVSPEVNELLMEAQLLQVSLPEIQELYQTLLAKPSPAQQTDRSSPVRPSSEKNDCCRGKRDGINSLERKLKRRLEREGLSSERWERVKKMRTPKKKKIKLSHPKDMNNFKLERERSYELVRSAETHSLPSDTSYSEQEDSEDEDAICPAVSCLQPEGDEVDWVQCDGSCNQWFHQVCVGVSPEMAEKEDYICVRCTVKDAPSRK
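qHTS format, multiple compound concentrations. Buffer 50 mM HEPES pH 7.5/0.01% Tween-20; 200 nM KDM5BΔAP final; 10 min compound preincubation; substrate-mix levels 12.5 µM peptide, 25 µM α-KG, 0.25 mM NAD⁺; 30 min RT; ΔRFU.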
* hit, by the source's call; i = inactive; ? = inconclusive; / = no result given.

SMILES	IP6K1 inh	KDM5B inh
Cc1cc(Cl)ccc1S(=O)(=O)Nc1cccc(NC(N)=O)c1	/	i
COc1ccc(Cl)cc1-c1ccc2c(c1)C(=O)N1C[C@@H](NS(=O)(=O)c3ccc(F)cc3)C[C@H]1C(=O)N2	-5	32µM*
COc1ccccc1Nc1ccnc(N2CCCC(C(=O)NCCSC)C2)n1 (centres undefined)	17	/
Cn1nc(C2CC2)cc1NC(=O)c1ccccc1	-1	/
Cn1c(=O)n(C)c2cc(N3CCOCC3)c(NS(=O)(=O)c3ccc(Cl)cc3)cc21	-13	i
COCCNC(=O)CCc1cc2cc(OC)ccc2[nH]c1=O	28	32µM*
CC(C)(CC(=O)O)CC(=O)N1C[C@@H]2C[C@H](C1)c1ccc(-c3cccc(C(F)(F)F)c3)c(=O)n1C2	4	28µM*
COc1ccc(CCNC(=O)CN2C(=O)COc3ccc(C)cc32)cc1OC	-7	i
O=C(O)CCCC(=O)c1ccc2c(c1)OCCOCCOCCOCCO2	/	i
O=C(NC1CC1)c1cc(C2CC2)nc2onc(C3CCNCC3)c12	10	?
COc1ccc(NC(=O)N2C[C@@H]3C[C@H](C2)c2ccc(NC(=O)Nc4cccc(C#N)c4)c(=O)n2C3)cc1	3	28µM*
O=C(NCc1ccc(F)cc1)C1CCc2nnc(C3CCN([S+](=O)([O-])c4ccccc4Cl)CC3)n21 (centres undefined)	-3	/
COC[C@@H]1CN(c2ncccn2)C[C@H]1C(=O)N1CCOCC1	14	25µM*
O=C(c1cccc(Cl)c1)N1CCN(c2ccc3nnc(C4CC4)n3n2)CC1	-2	/
CN(C)c1cc(NC(=O)CNC(C)(C)C)c(O)c2c1C[C@@H]1C[C@H]3[C@H](N(C)C)C(=O)C(C(N)=O)=C(O)[C@@]3(O)C(=O)C1=C2O	12	/
COc1ccccc1-n1nc(-c2c(C)nc3scc(CC(=O)NCCC(C)C)n3c2=O)cc1C	-1	28µM*
COc1ccc(OCC(O)CN2CCC(=O)N(Cc3ccccc3)Cc3cc(OC)ccc32)cc1 (centres undefined)	9	/
COc1ccc(CNC(=O)C2=CC(c3ccc(OC)c(OC)c3)=NS(=O)(=O)N2C)cc1	-10	i
Cc1cccc(CC(=O)N2CCC3(CCC(=O)N(CC4CC4)CC3)CC2)c1	-14	/
Cc1nccn1CCCC(=O)N[C@@H]1CCOC[C@H]1OCC(=O)O	9	i
COc1nccnc1NC1CCNCC1	0	16µM*
COc1ccc(CCNC(=O)C2CCc3nnc(CNC(C)=O)n32)cc1 (centres undefined)	1	/
OC1(CNc2cc(C(F)(F)F)nc(N3CCCC3)n2)CCCNCC1 (centres undefined)	1	25µM*
CC(C)c1nc2c(c(-c3ccc(O)cc3)n1)CN(Cc1ccsc1)CC2	-5	?
CCCC(C)N1CC2(CCN(C(=O)c3cnn4ccccc34)CC2)OC1=O (centres undefined)	1	28µM*
SMILES	IP6K1 inh	KDM5B inh
c1ccc(-n2cc(CN3CCCCC3c3ccccn3)nn2)cc1 (centres undefined)	-16	28µM*
CC1=C[C@@H](CNC(=O)c2ccccc2)[C@H](C(C)C)C[C@H]1CC(=O)N1CCN(C)CC1	-13	i
O=C(NCCc1nc(Cc2ccccc2)no1)c1ccc2nccn2c1	-14	18µM*
Cn1ncc2c(C(=O)N3CCCCC3)cc(-c3ccc(C(F)(F)F)cc3)nc21	-19	/
O=C(NCCCN1CCCCC1)c1cn2ccnc(-c3ccccc3)c2n1	22	?
O=C(O)C[C@@H]1CCN(S(=O)(=O)c2ccc(F)cc2)C[C@@H]1CC1=NCCc2cc(F)ccc21	10	20µM*
COc1ccc(-c2cc3c(ccn3C)c(C(=O)NCCc3cnc[nH]3)n2)cn1	-9	35µM*
COc1ccc(CCC(=O)NCc2nnc3c(-c4nc(C5CC5)no4)cccn23)cc1	1	i
CNC(=O)[C@@H]1CN(C(=O)c2cc3cc(OC)ccc3[nH]2)C[C@H]1CO	-3	22µM*
c1cc(-c2noc([C@@H]3CCCN3C3CCC3)n2)cc(N2CCOCC2)n1	-9	35µM*
CN(Cc1cccc(N2CCN(C(=O)OC(C)(C)C)CC2)c1F)[S+](C)(=O)[O-]	-3	/
O=C(NCCCc1ccccc1)c1cc(-c2cc(Cl)cc(Cl)c2)c2cccn2n1	-11	/
CC(=O)N1CCN(C(=O)c2nc3sccn3c2-c2ccc(C)cc2)CC1	5	/
CCCc1noc(-c2cccn3c(CNC(=O)c4ccccc4OCC)nnc23)n1	11	i
O=c1c(-c2ccc(O)cc2)coc2cc(O)cc(O)c12	-18	/
C=CCOc1c(OC)ccc2c1CN(C1CC1)C(=O)CCN2CC(O)COc1ccc(OC)cc1 (centres undefined)	10	/
COc1cccc2c1CCN=C2C[C@H]1CN(C(=O)C2CCC2)CC[C@H]1CC(=O)O	13	35µM*
Cc1cccc2c1O[C@H]1[C@H](CO)CN([S+](=O)([O-])c3ccccc3)[C@@H]21	5	/
CC(C#N)(NC(=O)CSc1ccccn1)C1CC1 (centres undefined)	/	i
Cc1cccc(-n2nc(-c3c(C)nc4scc(CC(=O)N5CCOCC5)n4c3=O)cc2C)c1	8	28µM*
CCCc1noc(-c2cccn3c(CNC(=O)c4ccccc4C)nnc23)n1	3	13µM*
COc1ccc(C(=O)N2CC[C@@H]3CN(c4cnccn4)[C@@H]3C2)c(OC)n1	26	32µM*
CC1=C(C(=O)NC23CC4CC(CC(C4)C2)C3)C(c2cccnc2)NC(=O)N1 (centres undefined)	-6	i
COc1cccc(CN2Cc3nc(Oc4ccccc4)ccc3OCC2=O)c1	10	i
CN1C(=O)CO[C@H]2CN(c3ccc(C#N)cn3)C[C@H]21	4	35µM*
SMILES	IP6K1 inh	KDM5B inh
CN(C)C(=O)C1CCCN(Cc2cccc(-c3cccs3)c2)C1 (centres undefined)	-11	/
Cc1nn(-c2ccccc2)c2c1C(C)N(CC1CN(Cc3ccc(C(F)(F)F)cc3)C1)C2=O (centres undefined)	10	/
O=C(NCc1cccc(C(F)(F)F)c1)c1ccc2nc(-c3ccccn3)oc2c1	-2	/
COc1ccc(F)cc1-c1ccc(CN2CCC(NC(=O)c3ccc(F)cc3)C2)cc1 (centres undefined)	-9	/
O=C(c1nc(-c2ccc(F)cc2)c2ccccn12)N1CCN(c2ncccn2)CC1	8	28µM*
O=c1c2nc(NCCOc3ccccc3)ccc2ncn1Cc1ccccc1	0	?
CSc1nc(C)c(CCC(=O)NC(C)c2ccc(F)c(F)c2)c(C)n1 (centres undefined)	/	i
N#Cc1ccc(C(=O)NC2CCN(c3cc(-c4ccc(Cl)cc4)[nH]n3)C2)cc1 (centres undefined)	11	?
Cn1cnnc1CC1CCN(C(=O)CCc2ccccc2)CC1	-6	/
CC(C)CN(C(=O)Cc1c[nH]c2ccccc12)c1nc2ccccc2s1	/	i
CCn1c(CO)nnc1C1CC(NC(=O)c2[nH]c3ccc(OC)cc3c2C)C1 (centres undefined)	54	28µM*
Cc1nn2c(c1-c1ccccc1C(C)C)N(C(=O)C1CCOCC1)CCC2	16	i
c1ccc(CNc2cc3c(cn2)CN(Cc2cccnc2)CCN3)cc1	-22	?
Cc1ccc(Nc2ccnc(N3CCC(C(=O)NC4CC4)CC3)n2)cc1	5	/
O=[S+]([O-])(NC1CCCN(c2ccc3nnc(-c4ccccc4)n3n2)C1)c1ccccc1 (centres undefined)	-3	/
CNC(=O)C1CCCN(Cc2cccc(-c3cccs3)c2)C1 (centres undefined)	13	/
CC(=O)c1ccc(NC(=O)C(C)Sc2nc3nc(C)cc(C)c3c(=O)[nH]2)cc1 (centres undefined)	/	i

Screening data: PubChem BioAssay, National Center for Advancing Translational Sciences (NCATS)
